Compound activity as filed in PubChem BioAssay.
Sampled rows, rich in hits. Any-hit rate of the full collection: about 2.7%.
GLP1R cytotox: qHTS of GLP-1 Receptor Inverse Agonists: Cytotox Screen; HEK293 cAMP-luciferase reporter cells, luminescence, 24 h; Potency, µM (titrated, usually from 38.3 µM), actives largely listed as inhibitors; 410,000 tested, 0.13% active; AID 624418, 2012;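 also: loss of luciferase light is scored as toxicity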
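1536-well qHTS counterscreen of the MLSMR; 200 cells/uL, 12 h pre-incubation, 23 nL cpd, 24 h at 37 deg C 5% CO2, luciferase detection reagent, 12 min RT, luminescence. Inhibition = undesired.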
GLP-1R inv ag: qHTS of GLP-1 Receptor Inverse Agonists (Inhibition Mode); 410,000 tested, 1.6% active; HEK293 GLP-1R CRE-luciferase, luminescence, 24 h; GLP-1R form is constitutively active; Potency, µM (top dose mostly 38.3 µM), most hits filed as inhibitors; Glucagon-like peptide 1 receptor (Homo sapiens), P43220; also: nearly all actives have a fitted effect of over 55% in size
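qHTS in 1536-well format: reporter HEK293 cells expressing constitutive GLP-1R activity in DMEM + 10% Nu serum, 24 hr with compounds at 37 deg C, luminescence read after 12 min with detection reagent.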
GLP1R ag: qHTS of GLP-1 Receptor Agonists; Glucagon-like peptide 1 receptor (Homo sapiens), P43220; HEK293 GLP-1R CRE-luciferase, luminescence, 4-6 h; cells express a hypersensitive GLP-1R form; Potency, µM (top dose mostly 45.6 µM), most hits filed as activators; 380,000 tested, 0.007% active; AID 624172, 2012
IDH1 R132H inh: qHTS for Inhibitors of mutant isocitrate dehydrogenase 1 (IDH1): qHTS. Potency, µM (series often up to 76.6 µM), usual class: inhibitors. 390,000 tested, 0.093% active. IDH1-R132H enzyme, NADPH consumption, diaphorase/resazurin fluorescence. Isocitrate dehydrogenase [NADP] cytoplasmic (Homo sapiens), O75874; also: nearly all actives have a fitted effect of over 65% in size
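IDH1-R132H (0.5 ug/mL dispensed) in pH 7.5 Tris buffer was preincubated 30 min with compound, then given a substrate mix of 0.016 mM NADPH and 2 mM alpha-KG for 80 min at room temperature; remaining NADPH was read by diaphorase/resazurin fluorescence.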
TrxR1 inh: qHTS Assay for Inhibitors of Mammalian Selenoprotein Thioredoxin Reductase 1 (TrxR1): qHTS; Thioredoxin reductase 1, cytoplasmic (Rattus norvegicus), O89049; 390,000 tested, 1% active; Potency, µM (doses to about 114 µM), usual class: inhibitors; recombinant rTrxR1, NADPH fluorescence consumption, selenite substrate; also: nearly all actives have a fitted effect of over 65% in size
Target sequence (O89049 whole entry, looked up): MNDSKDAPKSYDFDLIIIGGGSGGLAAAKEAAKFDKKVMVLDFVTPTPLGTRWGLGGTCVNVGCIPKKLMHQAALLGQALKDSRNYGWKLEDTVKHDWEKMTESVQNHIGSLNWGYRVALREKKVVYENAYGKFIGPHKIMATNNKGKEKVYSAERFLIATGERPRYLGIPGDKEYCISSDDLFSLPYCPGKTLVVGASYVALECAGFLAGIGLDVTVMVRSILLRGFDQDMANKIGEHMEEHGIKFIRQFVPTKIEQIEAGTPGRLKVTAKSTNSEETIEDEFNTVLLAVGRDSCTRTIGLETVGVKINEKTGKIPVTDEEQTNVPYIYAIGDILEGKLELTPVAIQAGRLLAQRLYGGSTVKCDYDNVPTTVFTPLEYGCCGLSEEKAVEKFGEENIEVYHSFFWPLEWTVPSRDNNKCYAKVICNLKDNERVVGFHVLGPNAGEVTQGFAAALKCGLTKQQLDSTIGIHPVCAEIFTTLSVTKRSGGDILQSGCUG
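Rat TrxR1 (90 nM in the dispensed reagent) was pre-reduced with 400 uM NADPH for 5 min at room temperature, then incubated with compound for 15 min. After 400 uM selenite was added, NADPH fluorescence (Ex 340/Em 450 nm) was followed for 8 min.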
TrxR1 substrate: qHTS Assay for Substrates of Mammalian Selenoprotein Thioredoxin Reductase 1 (TrxR1): qHTS; Thioredoxin reductase 1, cytoplasmic (Rattus norvegicus), O89049; purified TrxR1 substrate turnover, NADPH consumption readout; Potency, µM (series often up to 114 µM); 390,000 tested, 0.01% active; AID 588456, 2011; also: nearly all actives have a fitted effect of over 50% in size
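Rat TrxR1, dispensed at 90 nM, was prereduced with 400 uM NADPH (final) for 5 min at ~22 deg C, then incubated with compound 15 min before 400 uM selenite. A first-read NADPH fluorescence drop versus no-compound background flagged substrates.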
Hits are given with their value; - = inactive; ? = inconclusive; . = no result shown; ! = not confirmed by another sample; [ ] = another dose, or the depositor's remark. Calls follow the shape of the dose curve; as a rule, active = well fitted curve in the direction sought with a large enough effect; inconclusive = small, poorly fitted or top-dose-only effect, or another doubt; inactive = no such curve, though single readings can be large; an effect the other way counts as inactive or inconclusive.

SMILES	GLP1R cytotox	GLP-1R inv ag	GLP1R ag	IDH1 R132H inh	TrxR1 inh	TrxR1 substrate
Cc1oc2ccc(OC(=O)N(C)C)cc2c1C(=O)OC(C)C	-	-	-	-	-	-
Cn1ncc2c(NCc3ccco3)ncnc21	.	.	.	.	?	-
Cn1c(N)c(C(=O)COC(=O)c2cc(S(=O)(=O)N3CCOCC3)ccc2F)c(=O)n(C)c1=O	?	-	-	-	-	-
Cc1ccc(NC(=O)C2CCCN2S(=O)(=O)c2ccc3nc(-c4ccccc4)[nH]c3c2)cc1F (stereo not drawn)	?	?	.	-	-	-
Cc1cc(N2CCCCC2)ccc1C=C1C(=O)N(C)C(=S)N(C)C1=O	-	-	-	-	11µM	-
COc1cc(/C=C2\SC(=S)N(NC(=O)c3cccc(O)c3)C2=O)ccc1O	?	-	-	-	-	-
COc1cccc(NC(=O)C2CCN(c3nnc(C)c4c(C)n(-c5ccccc5)nc34)CC2)c1	-	-	.	-	-	-
COc1cc(C2c3cc4c(cc3OC(NCCc3ccccc3)C2C)OCO4)cc(OC)c1OC (stereo not drawn)	?	?	-	-	-[11.4 µM]	-
Cc1cc(Nc2cccc(C(F)(F)F)c2)nc2ccc(NC(=O)c3cccnc3)cc12	?	4µM	.	-	-	-
O=C(Cc1ccccc1)NC(Oc1ccccc1Cl)C(Cl)(Cl)Cl (stereo not drawn)	-	-	-	-	?	-
CN(C)c1ccc(/C=C2\C(=O)NC(=O)N(Cc3ccc(F)cc3)C2=O)cc1	-	-	-	-	?	-
COc1ccc(NCc2nc3ccccc3n2CCOc2ccc(C)cc2)cc1	?	?	-	-	-	-
Cc1ccc(S(=O)(=O)N2[C@H](c3cccc(Cl)c3)CC(=O)[C@@H]3CN(S(=O)(=O)c4ccccc4C)[C@H](c4ccc(Cl)cc4)C[C@@H]32)cc1	-	?	-	-	.	.
C[C@@H]1O[C@@H](O[C@H]2C[C@@H](O)[C@]3(CO)[C@@H]4C(CC[C@]3(O)C2)[C@@]2(O)CC[C@H](C3COC(=O)C3)[C@@]2(C)C[C@H]4O)[C@H](O)[C@H](O)[C@H]1O (stereo partly drawn)	?	1µM	-	-	-	-
Cc1ccc(OCCOc2cccc(C=C3C(=O)NC(=O)NC3=O)c2)c(C)c1	-	6.3µM	-	-	7.9µM	-
Cc1ccc(O)cc1	.	.	-	.	.	.
COc1ccc(OC)c2sc(N(CCCN(C)C)C(=O)CCS(=O)(=O)c3ccccc3)nc12	10µM	?	-	-	2.8µM	-
NC1(C(=O)O)CCCc2ccc(N(CCCl)CCCl)cc21 (stereo not drawn)	-	-	-	-	-	-
Cc1ccc2sc(N(CCCN(C)C)C(=O)CCS(=O)(=O)c3ccccc3)nc2c1C	?	?	-	-	18µM	-
COc1ccc(-c2ccc(/C=C3/C(=N)N4C(C)=CSC4=NC3=O)o2)c([N+](=O)[O-])c1	?	?	-	-	-	-
O=c1c2ccccc2nc(-c2ccccc2F)n1-c1ccccc1	-	?	-	-	-	-
O=C1NC(=O)C2(CCCc3ccc(N(CCCl)CCCl)cc32)N1 (stereo not drawn)	?	?	-	-	20µM	-
CC(C)C(=O)NC(Oc1ccccc1Cl)C(Cl)(Cl)Cl (stereo not drawn)	-	-	-	-	8.9µM	-
O=C1NC(=O)C(=Cc2cccc(OCCOc3ccccc3)c2)C(=O)N1	-	?	-	-	16µM	-
CCc1ccc(-c2nc(CN3CCCC(C(=O)N4CCN(c5cc(Cl)ccc5C)CC4)C3)c(C)o2)cc1 (stereo not drawn)	?	4.5µM	.	?	-	-
CCC(C)N1C(=O)/C(=C\c2cc3c4c(c2)CCCN4CCC3)C(=O)NC1=S (stereo not drawn)	-	-	-	-	32µM	-
